# Measurements reported in the supplement of paper PMC4466236.
# The full ranking holds about 33,000 sequences; the median of “E-score (dimensionless, -0.5 to 0.5)” is about -0.058, and the highest 2% start at about 0.35. This excerpt belongs to a sample that is enriched for the highest values.
# Test system: MvaT
# Experiment: PBM 8-mer E-score (mean of HK and ME arrays) (E-score (dimensionless, -0.5 to 0.5)); higher = stronger relative binding preference
# How it was run: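 Full-length P. aeruginosa MvaT carrying an N-terminal glutathione S-transferase tag was tested by protein binding microarray following a previously described protocol. Two universal double-stranded 60-mer arrays, ME and HK, were used, each with a constant 25-mer primer region and a variable 35-mer region covering all 8-mers. The rank-based E-score is the mean of the two arrays, parsed with a custom script. Its range runs from -0.5 to 0.5 for each 8-mer.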
row,Sequence,PBM 8-mer E-score
1,GGCAATAA,0.228
2,GGAAGTTA,0.227
3,AAATATCA,0.304
4,CCAAATCC,-0.193
5,CGGCTTGA,-0.132
6,CCACCGTC,-0.258
7,CTCCCTAC,-0.109
8,CATATAGG,0.151
9,CTATATCA,0.16
10,ATATGTTC,0.231
11,ATAGAGAG,0.188
12,AATTATAG,0.37
13,TACTTTAA,0.422
14,CAATAATA,0.418
15,AATTATCC,0.296
16,GCCCGCGC,-0.262
17,AATAAAGC,0.292
18,AATTGTAA,0.305
19,AGTAATTA,0.421
20,GATTATAC,0.223
21,GCCACACC,-0.0459
22,ACAAGGTA,-0.0731
23,CTATTTAC,0.318
24,ATACTATA,0.377
25,AGTCCCGC,-0.186

row,Sequence,PBM 8-mer E-score
1,CGGTTGCC,-0.279
2,GCGTCGCC,-0.203
3,ACAACAAC,0.216
4,AAAAGTTA,0.371
5,TCTAGAAA,0.0814
6,ACATTAAC,0.345
7,CCCGGTTA,0.00633
8,CGGAGTTC,-0.106
9,ATCATTAC,0.235
10,CTTTTATA,0.31
11,TACAAATA,0.355
12,AAGTTATG,0.349
13,ATTCCTCA,0.129
14,TATTTAGA,0.308
15,ATACAAAA,0.304
16,ATTGGATG,0.131
17,AGTACAGG,0.0418
18,CATAGCGA,0.0278
19,CACTCCTG,-0.121
20,GATTACAA,0.188
21,CGCGTGAG,-0.167
22,TATTTTCA,0.277
23,GCATCCCC,-0.212
24,AAAGTATT,0.27
25,ATATACGC,0.291

row,Sequence,PBM 8-mer E-score
1,CAACTTTA,0.297
2,ATATAATC,0.415
3,CTCCACTC,-0.232
4,GCTATTTA,0.252
5,ACTGTGAC,0.0208
6,GAATAAGC,0.194
7,AAATTTCA,0.241
8,ACCAGACG,-0.141
9,AAATGCCT,-0.0883
10,AAATATGA,0.241
11,AATAGAAG,0.0707
12,AGTTAAAC,0.242
13,ATAAAAGG,0.119
14,AATATTAG,0.394
15,TGTTTTAA,0.302
16,GGTATAAC,0.226
17,GGTATTTA,0.27
18,CATTTACA,0.339
19,AGCGTTGA,-0.0483
20,TAGTAATA,0.352
21,CTCTATTA,0.267
22,CTTTAATC,0.141
23,ACTATTAC,0.32
24,CAGTATAG,0.0504
25,AAAAACAC,0.087

row,Sequence,PBM 8-mer E-score
1,ATTAAAAG,0.393
2,GCCCACGA,-0.205
3,ATGACTCA,-0.062
4,GCAATCCA,-0.0685
5,AATAAATG,0.33
6,AATTAATC,0.366
7,CCTATAAC,0.186
8,GTTATTGA,0.311
9,AAAACTTC,0.149
10,CCATCAAC,-0.145
11,AGATTAAT,0.379
12,GAATATTA,0.4
13,TAGTAAAA,0.315
14,TATACATA,0.389
15,GATAAAGA,0.271
16,ATCCCAGA,-0.203
17,ACTAATTA,0.45
18,GCATTGGA,-0.0184
19,ACATATAG,0.264
20,ATGTCGAC,0.0419
21,CTGTTTAA,0.302
22,CTGTCCAC,-0.113
23,GGGCCCTA,-0.218
24,CTAATACA,0.325
25,CATATTAG,0.305

row,Sequence,PBM 8-mer E-score
1,CACGTCTC,-0.173
2,GCATATAA,0.374
3,TCCTGTCA,-0.158
4,AAGATTGG,0.154
5,TTAAACAA,0.321
6,GGCGTGTA,-0.134
7,CAAGCCTG,-0.209
8,GAAGTTTA,0.304
9,GTAGTATA,0.319
10,ATAATATG,0.435
11,GCTAGGCA,-0.187
12,CTGATATA,0.358
13,CACAAATA,0.338
14,AACAAAAT,0.35
15,ATAACTGA,0.246
16,ACGCTCTC,-0.273
17,ATCTCATA,-0.00882
18,AATAACTA,0.348
19,AAGCATAG,-0.033
20,GGTGCGCA,-0.0657
21,GCTCTCGA,-0.0844
22,TCAATAAA,0.22
23,ACCCCATA,-0.17
24,GACACACA,0.101
25,CTCTACTC,-0.0821

row,Sequence,PBM 8-mer E-score
1,ATTTGGAA,0.0956
2,TAATGTAA,0.373
3,AGTATACA,0.321
4,ATATTTGA,0.363
5,ATTGGAGC,-0.00417
6,ATTTACTG,0.247
7,CAGTTGCG,-0.0888
8,GGATTATA,0.32
9,GTCTTCGA,-0.0711
10,ATATTACA,0.386
11,ATAATTAG,0.429
12,GATAAAAA,0.273
13,GACTTATC,0.0104
14,GATTTAGA,0.0137
15,CTAATTCA,0.228
16,AGCACAGG,-0.197
17,AAATGGTC,-0.0709
18,GCAGGCGC,-0.28
19,CAACCCTG,-0.133
20,CTATAACA,0.297
21,GTAATTCA,0.191
22,AGCTGGTA,-0.107
23,AAGGGGTA,-0.15
24,ATAACTCG,0.255
25,GGTTGATA,0.124

row,Sequence,PBM 8-mer E-score
1,ATAGTCAA,0.165
2,CTTCTTTC,0.015
3,CCCGTACA,-0.0141
4,ATATACAG,0.379
5,AGGTGCAT,-0.0802
6,CTTAAAAG,0.166
7,AAAATAGT,0.228
8,TACTATCA,0.276
9,AATTAAAC,0.382
10,ATCCCGCC,-0.0462
11,GCAACGAC,-0.141
12,CTCATAAC,-0.0784
13,ATACTAAG,0.272
14,GATTAAAA,0.217
15,ATCGCCAT,0.016
16,GCGGAGGA,-0.291
17,GAATAGAA,0.105
18,TAGGGTAA,0.133
19,ACTATTCT,0.208
20,AAACAATC,0.06
21,ATAGTAAT,0.353
22,TAAATAAA,0.421
